# The full ranking holds about 16,000 sequences; the median of “rpm ratio (pull-down/input)” is about 0.94, and the highest 2% start at about 1.7. This excerpt belongs to a sample that is enriched for the highest values.
# Biological target: T1, MBP-FoxP1dN (Mus musculus, UniProt P58462 326-579)
# T1 sequence: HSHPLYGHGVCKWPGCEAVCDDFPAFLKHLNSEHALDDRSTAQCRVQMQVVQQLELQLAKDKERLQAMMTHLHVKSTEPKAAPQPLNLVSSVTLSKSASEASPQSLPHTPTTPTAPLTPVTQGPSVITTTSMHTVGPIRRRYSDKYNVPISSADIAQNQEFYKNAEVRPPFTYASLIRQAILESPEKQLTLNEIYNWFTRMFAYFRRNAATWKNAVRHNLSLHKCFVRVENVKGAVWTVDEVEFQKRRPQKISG
# Assay: PD-seq (MBP pull-down with sequencing); 20 mM Tris-HCl pH 7.5, 100 mM NaCl, 1.5 mM MgCl2, 0.4 uM protein, 0.1 uM dsDNA library, 30 min, room temperature, amylose pull-down; high values mean tight binding
# Conditions: protein: recombinant; tags: His6-MBP; chain copies: 2; dsDNA, one strand shown
# Procedure, shortened: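 A degenerate double-stranded DNA library, filled in with Klenow, was added at 0.1 µM to 0.4 µM His6-MBP-tagged mouse FoxP3 or FoxP1 fragment lacking the N-terminus, expressed in E. coli. Incubation lasted 30 min at room temperature in Tris pH 7.5 buffer with NaCl and MgCl2, after which complexes were collected on amylose resin, washed three times, digested with proteinase K to free the DNA, barcoded by PCR and sequenced by Illumina. Binding is the pooled-replicate reads-per-million enrichment of pull-down over input.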
row,Sequence,binding signal
1,GATGATTGTTCTCCCAGCTGATGAATTACGATCGTCGAGTAAACAAATTTTCCTAATCTTTCTGTTCAAGCGCCATCTAC,0.952 RPM ratio (pull-down/input)
2,GATGATTGTTCTCCCAGCTGATGAATTGTATCTTTCGAGTAAACAAATTTTCCTAATCTTTCTGTTCAAGCGCCATCTAC,1.31 RPM ratio (pull-down/input)
3,GATGATTGTTCTCCCAGCTGATGAATTGGTAGGCTCGAGTAAACAAATTTTCCTAATCTTTCTGTTCAAGCGCCATCTAC,0.819 RPM ratio (pull-down/input)
4,GATGATTGTTCTCCCAGCTGATGAATTACGTAGTTCGAGTAAACAAATTTTCCTAATCTTTCTGTTCAAGCGCCATCTAC,1.02 RPM ratio (pull-down/input)
5,GATGATTGTTCTCCCAGCTGATGAATTCTATTGTTCGAGTAAACAAATTTTCCTAATCTTTCTGTTCAAGCGCCATCTAC,1.99 RPM ratio (pull-down/input)
6,GATGATTGTTCTCCCAGCTGATGAATTGAACGTTTCGAGTAAACAAATTTTCCTAATCTTTCTGTTCAAGCGCCATCTAC,0.869 RPM ratio (pull-down/input)
7,GATGATTGTTCTCCCAGCTGATGAATTCTATTAGTCGAGTAAACAAATTTTCCTAATCTTTCTGTTCAAGCGCCATCTAC,1.14 RPM ratio (pull-down/input)
8,GATGATTGTTCTCCCAGCTGATGAATTTTTAATATCGAGTAAACAAATTTTCCTAATCTTTCTGTTCAAGCGCCATCTAC,1.24 RPM ratio (pull-down/input)
9,GATGATTGTTCTCCCAGCTGATGAATTGAGCGTGTCGAGTAAACAAATTTTCCTAATCTTTCTGTTCAAGCGCCATCTAC,0.844 RPM ratio (pull-down/input)
10,GATGATTGTTCTCCCAGCTGATGAATTGTATACATCGAGTAAACAAATTTTCCTAATCTTTCTGTTCAAGCGCCATCTAC,2.35 RPM ratio (pull-down/input)
11,GATGATTGTTCTCCCAGCTGATGAATTTGCATTATCGAGTAAACAAATTTTCCTAATCTTTCTGTTCAAGCGCCATCTAC,1.49 RPM ratio (pull-down/input)
12,GATGATTGTTCTCCCAGCTGATGAATTCCCTGATTCGAGTAAACAAATTTTCCTAATCTTTCTGTTCAAGCGCCATCTAC,0.807 RPM ratio (pull-down/input)
13,GATGATTGTTCTCCCAGCTGATGAATTCTTGTATTCGAGTAAACAAATTTTCCTAATCTTTCTGTTCAAGCGCCATCTAC,1.72 RPM ratio (pull-down/input)
14,GATGATTGTTCTCCCAGCTGATGAATTGTTCCTGTCGAGTAAACAAATTTTCCTAATCTTTCTGTTCAAGCGCCATCTAC,0.999 RPM ratio (pull-down/input)
15,GATGATTGTTCTCCCAGCTGATGAATTAAGATCTTCGAGTAAACAAATTTTCCTAATCTTTCTGTTCAAGCGCCATCTAC,0.868 RPM ratio (pull-down/input)
16,GATGATTGTTCTCCCAGCTGATGAATTCTTCATGTCGAGTAAACAAATTTTCCTAATCTTTCTGTTCAAGCGCCATCTAC,0.907 RPM ratio (pull-down/input)
17,GATGATTGTTCTCCCAGCTGATGAATTCTAATAGTCGAGTAAACAAATTTTCCTAATCTTTCTGTTCAAGCGCCATCTAC,0.905 RPM ratio (pull-down/input)

row,Sequence,binding signal
1,GATGATTGTTCTCCCAGCTGATGAATTATTATGATCGAGTAAACAAATTTTCCTAATCTTTCTGTTCAAGCGCCATCTAC,1.41 RPM ratio (pull-down/input)
2,GATGATTGTTCTCCCAGCTGATGAATTTGGTATATCGAGTAAACAAATTTTCCTAATCTTTCTGTTCAAGCGCCATCTAC,1.23 RPM ratio (pull-down/input)
3,GATGATTGTTCTCCCAGCTGATGAATTTCTCTATTCGAGTAAACAAATTTTCCTAATCTTTCTGTTCAAGCGCCATCTAC,0.936 RPM ratio (pull-down/input)
4,GATGATTGTTCTCCCAGCTGATGAATTCCCGCTTTCGAGTAAACAAATTTTCCTAATCTTTCTGTTCAAGCGCCATCTAC,0.937 RPM ratio (pull-down/input)
5,GATGATTGTTCTCCCAGCTGATGAATTTAGATGATCGAGTAAACAAATTTTCCTAATCTTTCTGTTCAAGCGCCATCTAC,1.11 RPM ratio (pull-down/input)
6,GATGATTGTTCTCCCAGCTGATGAATTATAAGTATCGAGTAAACAAATTTTCCTAATCTTTCTGTTCAAGCGCCATCTAC,1.19 RPM ratio (pull-down/input)
7,GATGATTGTTCTCCCAGCTGATGAATTAACACATTCGAGTAAACAAATTTTCCTAATCTTTCTGTTCAAGCGCCATCTAC,1.18 RPM ratio (pull-down/input)
8,GATGATTGTTCTCCCAGCTGATGAATTACACAAATCGAGTAAACAAATTTTCCTAATCTTTCTGTTCAAGCGCCATCTAC,1.77 RPM ratio (pull-down/input)
9,GATGATTGTTCTCCCAGCTGATGAATTCGATCATTCGAGTAAACAAATTTTCCTAATCTTTCTGTTCAAGCGCCATCTAC,0.949 RPM ratio (pull-down/input)
10,GATGATTGTTCTCCCAGCTGATGAATTGTTTCTTTCGAGTAAACAAATTTTCCTAATCTTTCTGTTCAAGCGCCATCTAC,1.58 RPM ratio (pull-down/input)
11,GATGATTGTTCTCCCAGCTGATGAATTAGGTGATTCGAGTAAACAAATTTTCCTAATCTTTCTGTTCAAGCGCCATCTAC,1.06 RPM ratio (pull-down/input)
12,GATGATTGTTCTCCCAGCTGATGAATTTTCTTATTCGAGTAAACAAATTTTCCTAATCTTTCTGTTCAAGCGCCATCTAC,0.953 RPM ratio (pull-down/input)
13,GATGATTGTTCTCCCAGCTGATGAATTAAATTTGTCGAGTAAACAAATTTTCCTAATCTTTCTGTTCAAGCGCCATCTAC,1.06 RPM ratio (pull-down/input)
14,GATGATTGTTCTCCCAGCTGATGAATTGACAGTTTCGAGTAAACAAATTTTCCTAATCTTTCTGTTCAAGCGCCATCTAC,1.26 RPM ratio (pull-down/input)
15,GATGATTGTTCTCCCAGCTGATGAATTGTTGACCTCGAGTAAACAAATTTTCCTAATCTTTCTGTTCAAGCGCCATCTAC,1.88 RPM ratio (pull-down/input)
16,GATGATTGTTCTCCCAGCTGATGAATTCTCTCTTTCGAGTAAACAAATTTTCCTAATCTTTCTGTTCAAGCGCCATCTAC,0.917 RPM ratio (pull-down/input)
17,GATGATTGTTCTCCCAGCTGATGAATTGCAATTCTCGAGTAAACAAATTTTCCTAATCTTTCTGTTCAAGCGCCATCTAC,1.38 RPM ratio (pull-down/input)
